Hit rate of the full screen: of about 400,000 compounds, about 5,500 (1.4%) were called active. Another 9% or so got no clear call; they are omitted. For the sample, actives were picked, then their nearest neighbours and some compounds at random. A number with no mark means an inactive call. Calls come from the whole dose curve; as a rule, active = well fitted cell-killing curve with a large enough effect; inconclusive = small, poorly fitted or top-dose-only effect, or effect the other way; inactive = flat fitted curve, though single readings scatter.
Assay: qHTS assay for MDR1-selective chemotherapeutics: Primary screen using the parental adenocarcinoma cell KB-3-1; note: nearly all actives have a fitted effect of over 60% in size
Conditions: KB-3-1 viability, CellTiter-Glo ATP luminescence, 72 h; series mostly up to 46.1 µM; activity change, negative = cytotoxic: at the top concentration
From the text: A prime difficulty in effectively treating cancer is the development of cellular resistance to multiple structurally unrelated anticancer drugs, a phenomenon known as multidrug resistance (MDR). […] Numerous strategies to overcome P-gp-mediated MDR have been explored, including the design of drugs that evade recognition and efflux, and development of inhibitors to block efflux and restore drug accumulation. […] An alternative approach is to exploit resistance by identifying drugs that target MDR cells over the non-resistant parental cells from which they were selected. […] The development of MDR1-selective agents represents a new strategy for resolving multidrug resistance, as it remains a long-standing clinical challenge for cancer chemotherapy.
Our goal is to identify compounds that selectively kill P-gp-expressing MDR cells. We will identify MDR1-selective compounds by comparing toxicity of compounds in the screening library against parental, drug-naive (KB-3-1) adenocarcinoma cells as well as their drug-selected MDR sub-line (KB-V1). The differential toxicity of compounds against these two cell lines will be used to identify MDR1-selective compounds, whose cytotoxicity is potentiated, rather than diminished, by P-gp expression. This assay will be utilized to conduct a quantitative high-throughput screen (qHTS) in collaboration with the NIH Chemical Genomics Center to identify selective agents, and probe hits arising from the screen will be validated using secondary assays and characterized through a well-established follow-up research program. This screen was run against the entire NCGC library collection of about 400,000 compounds.
NIH Molecular Libraries Probe Production Network [MLPCN]
NIH Chemical Genomics Center [NCGC]
PI: Michael Gottesman PhD, National Cancer Institute, NIH
Briefly, 5 microL of media containing either KB-3-1 cells (columns 1-2, 4-48) are dispensed into Greiner white, treated solid-bottom 1536-well assay plates (media-only control is added to column 3). Compounds are then transferred via Kalypsys pin tool equipped with 1536-pin array (10 nL slotted pins, V&P Scientific, San Diego, CA). Following addition of compound, the plates are incubated at 37 degrees C for 72 hours. CellTiter-Glo (2.5 µL/well) is then added, and the plates are read in a ViewLux reader (Perkin-Elmer, clear luminescence filter, 1 second exposure, 1x binning) following a 10 minute incubation. All cells are dispensed in DMEM phenol-red free media containing 10% FBS.
Library plates were screened starting from the lowest and proceeding to the highest concentration. Vehicle-only plates, with DMSO being pin-transferred to columns 5-48, will be inserted uniformly at the beginning and the end of each library in order to monitor and record any shifts in the background, which can be affected by reagent dispensers or loss in enzyme activity over time. Screening data will be corrected, normalized, and concentration-effect relationships will be derived by using publicly-available NCGC, NCATS curve fitting algorithms (http://ncgc.nih.gov/pub/openhts).
% is set by controls: 0 for no effect and ±100 for the full control effect; potency is the fitted concentration of half-maximal effect.

Structure (SMILES)	activity change, negative = cytotoxic [%]	Potency
Cc1cc(/C=C2/SC(=O)N(CC(=O)OC(C)C)C2=O)c(C)n1C	-8.03	–
CCN(CCCNC(=O)Cn1ncc2c([nH]c3ccccc32)c1=O)c1cccc(C)c1	8.56	–
CC1CCCCN1S(=O)(=O)c1ccc(C(=O)Nc2nnc(-c3cccs3)o2)cc1 (centres undefined)	–	9.2 µM (active)
Cn1c(=O)c2c(nc(Oc3ccc(C#N)cc3)n2Cc2ccc(Cl)cc2Cl)n(C)c1=O	-21.6	–
CCOc1ccc(OCC)c(NC(=O)c2cc(C)nc3c2c(C)nn3-c2cccc(Cl)c2C)c1	-0.861	–
CC1CN(C(=O)N2CCC(C(=O)NCc3cccs3)CC2)c2ccccc2O1 (centres undefined)	0.156	–
COc1cc(C(=O)Nc2ccc(-n3c(C)nc4ccccc4c3=O)cc2)cc(OC)c1OC	3.15	–
COc1cc(/C=N/O)cc(Br)c1OCc1cccc(Cl)c1	–	14.6 µM (active)
Clc1cccc[n+]1CCCC[n+]1ccccc1Cl	2.29	–
CN(C)c1ccc(/C=C/C=C/c2ccnc3ccccc23)cc1	–	5.8 µM (active)
Cc1ccc(NC(=O)COC(=O)C2CC2)cc1S(=O)(=O)N1CCOCC1	12.9	–
COc1ccccc1CN1CCC(CNC(=O)c2cnn(-c3cccc(Cl)c3)c2C2CCN(C(=O)OC(C)(C)C)CC2)CC1	-20.3	–
COc1ccc(-n2nnc(-c3nsc(NC(=O)c4ccc(C)c(C)c4)n3)c2C)cc1Cl	1.71	–
COCCNc1nc(-n2nc(C)cc2C)nc2sc3c(c12)CCCC3	–	11.6 µM (active)
COc1ccc(S(=O)(=O)NCC(c2ccc(N(C)C)cc2)N2CCc3ccccc32)cc1OC (centres undefined)	-19.8	–
CCCCC(=O)NC(c1ccc(OC)c(OC)c1)c1ccc2cccnc2c1O (centres undefined)	–	5.8 µM (active)
CCOc1ccc(C(=O)c2cn(Cc3ccccc3OC)c3ccc(F)cc3c2=O)cc1	–	inactive
CN(C)CCCn1c(N)c(C#N)c2nc(C#N)c(C#N)nc21	–	23.1 µM (active)
Cc1cccc(NC(=O)CSc2nc3c([nH]c4ccccc43)c(=O)n2-c2cc(C)cc(C)c2)c1	9.13	–
Cc1c(/C=N\NC(=O)c2cc3ccccc3o2)c2ccccc2n1C	–	8.2 µM (active)
Cc1cc(C)nc(-n2nc(C)cc2NC(=O)c2ccc(F)cc2F)n1	-0.123	–
CCn1c(C(O)c2cc(OC)ccc2OC)nc2ccccc21 (centres undefined)	11.1	–
COc1ccc(CCNS(=O)(=O)c2ccc(C(=O)NCc3ccco3)cc2)cc1OC	0.297	–
CCc1ccc(N(CC)C(=O)CCn2cnc3onc(-c4ccc(F)cc4)c3c2=O)cc1	1.49	–
Cc1ccc(C)c(-n2c(SCC(=O)O)nc3sc4c(c3c2=O)CCCC4)c1	-7.55	–

Structure (SMILES)	activity change, negative = cytotoxic [%]	Potency
CCCCn1c(CNC(=O)C23CC4CC(CC(C4)C2)C3)nnc1SCC(=O)Nc1ccc(C)cc1	-2.31	–
Cc1ccc(C)c(N2C(=O)N(Cc3c(F)cccc3Cl)c3ccccc3S2(=O)=O)c1	-18.6	–
COc1cc(Cl)c(C)cc1Nc1nnc(-n2nc(C)cc2C)c2ccccc12	3.44	–
CCOC(=O)C1CCN(C(c2ccc(F)cc2)c2sc3nc(-c4ccco4)nn3c2O)CC1 (centres undefined)	1.03	–
Cc1cc(C)nc(NS(=O)(=O)c2ccc(NC(=O)c3cc(=O)c4ccc(C)c(C)c4o3)cc2)n1	-0.0966	–
COc1ccc(CNC(=O)c2ccc3c(O)c(S(=O)(=O)c4ccccc4)c(=O)[nH]c3c2)cc1	3.06	–
CC(=O)c1cc(NC(=O)c2ccccc2)c(=O)oc1/C=C/N(C)C	15.8	–
O=[n+]1c2c(n([O-])c3cc(Br)ccc31)CCC2	2.63	–
Cc1cccc(-n2ccnc2SCC(=O)Nc2cc(C(F)(F)F)ccc2Cl)c1	-13	–
CC(OC(=O)CN1C(=O)c2ccccc2C1=O)C(=O)c1ccccc1 (centres undefined)	7.26	–
O=C(Nc1cc(S(=O)(=O)N2CCCCC2)ccc1Cl)C1COc2ccccc2O1 (centres undefined)	-5.56	–
O=C(NCCCN1CCOCC1)c1cn(-c2ccccc2)nc1-c1ccc(F)cc1	2.18	–
COc1cc2[nH]c(C)c(CCN3CCN(c4ccccc4)CC3)c2cc1OC	0	–
CC(=O)Nc1ccc(N2CCOCC2)c(C(=O)Nc2cccc(C)c2)c1	0.437	–
CCN(C(=O)COc1ccc(C(=O)c2ccccc2)cc1)c1ccccc1	–	inactive
COC(=O)c1c(C)oc(C)c1S(=O)(=O)Nc1ccc(C(C)C)cc1	–	3.26 µM (active)
Cc1csc2nc(COc3ccc(NC(=O)COc4ccccc4)cc3)cc(=O)n12	0.478	–
COC(=O)C1C(=O)c2c([nH]c(C(=O)OCCSC)c2C)CC1C (centres undefined)	5.65	–
CCCCn1c(=N)c(S(=O)(=O)c2ccccc2)cc2c(=O)n3cccc(C)c3nc21	0.0272	–
O=C1CCCc2c1[nH]c1ccc(Br)cc21	–	0.651 µM (active)
CCOC(=O)c1cccc(NS(=O)(=O)c2cc(-c3cnc(C)o3)ccc2OC)c1	0.0337	–
CCCCOc1ccc(C(=O)Nc2cccc(-c3nc4ccccc4o3)c2C)cc1	2.3	–
Cc1nn(Cc2ccc(Cl)cc2)c(Cl)c1/C=N/NC(=O)CNc1ccccc1F	-11.9	–
O=[N+]([O-])c1cc(Br)c(O)c(/C=N/Nc2nc3ccccc3s2)c1	–	23.1 µM (active)

Source: PubChem BioAssay AID1347075 (National Center for Advancing Translational Sciences (NCATS), 2019)
